In all, about 62,000 compounds went through this assay and about 120 (0.19%) were called active. Rule as the data show it: active = inhibition above about 20% (passing the limit was not always enough); inactive = the rest. The list comes from a sample in which actives are over-represented; it also holds similar structures and randomly drawn compounds.

Coagulation factor XI (Homo sapiens), sequence (P03951 19-387 limits assumed): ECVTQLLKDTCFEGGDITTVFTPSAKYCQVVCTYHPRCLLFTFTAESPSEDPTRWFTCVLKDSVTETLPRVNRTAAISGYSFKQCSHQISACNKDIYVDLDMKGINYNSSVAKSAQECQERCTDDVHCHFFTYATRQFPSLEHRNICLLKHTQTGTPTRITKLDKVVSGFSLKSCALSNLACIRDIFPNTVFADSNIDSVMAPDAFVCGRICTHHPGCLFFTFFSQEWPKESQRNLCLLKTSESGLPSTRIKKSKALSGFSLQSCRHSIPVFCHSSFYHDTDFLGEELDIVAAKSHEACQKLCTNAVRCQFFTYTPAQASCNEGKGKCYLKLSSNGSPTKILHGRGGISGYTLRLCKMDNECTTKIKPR
Coagulation factor XI (Homo sapiens), sequence (P03951 388-625 limits assumed): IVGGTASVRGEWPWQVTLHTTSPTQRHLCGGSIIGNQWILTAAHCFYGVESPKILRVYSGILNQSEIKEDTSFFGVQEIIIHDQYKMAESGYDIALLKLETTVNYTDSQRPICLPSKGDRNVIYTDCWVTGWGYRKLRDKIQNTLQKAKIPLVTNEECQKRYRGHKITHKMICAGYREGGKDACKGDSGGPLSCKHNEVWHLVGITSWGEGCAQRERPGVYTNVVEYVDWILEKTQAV

This assay addresses Coagulation factor XI (Homo sapiens) (UniProt P03951). Description: FXIa protease inhibitors in compound pools, primary screen, biochemical, 10-compound mixtures (AID 680).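 Also: each value is inhibition by a whole ten-compound pool holding the compound; 0% = enzyme with no mixture and 100% = wells lacking enzyme.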 To be noted: purified FXIa, fluorogenic substrate, pooled mixtures; at 5 µM; active compounds read high.
In the case of `COc1ccc(CN2C(=O)CN=C2Nc2ccc(C)cc2C)cc1`, the inhibition is 9.03% (inactive).

Regarding `O=C(NC1CCCCC1)N1CCc2[nH]c3ccccc3c2C1`, the inhibition was 7.75% (inactive).

On to `Cc1oc(-c2cccc(Cl)c2)[n+]([O-])c1C`, for which the inhibition is 1.39% (inactive).

As to `CC1(C)Oc2ccc(C(=O)N3CCOCC3)cc2N(CC(=O)Nc2ccccc2)C1=O`, the inhibition was 7.31% (inactive).

As to `COc1ccc(S(=O)(=O)N2CCCC(C(=O)N3CCN(C)CC3)C2)cc1C` (configuration not stated), the inhibition was 8.05% (inactive).

With `O=C(O)c1ccc(F)c(S(=O)(=O)Nc2ccccc2)c1`, the inhibition is 7.12% (inactive).

Turning to `CCOC(=O)Cn1c(N)c(C(=O)OC)sc1=S`, the inhibition was -0.995% (inactive).

On to `CC(C)CNC(=O)c1cc(-c2ccc(Br)cc2)on1`, for which the inhibition is 5.53% (inactive).

Regarding `CCc1ccccc1NC1c2ccccc2C(=O)N1c1cccnc1` (configuration not stated), the inhibition is -0.145% (inactive).

Turning to `O=C(CSC1=Nc2ccccc2C2=NC(c3ccccc3)C(=O)N12)NCC1CCCO1` (configuration not stated), the inhibition is 2.26% (inactive).

In the case of `C=CCNC(=O)C12CC3CC(C1)CC(C(=O)NCC=C)(C3)C2`, the inhibition is 4.77% (inactive).

Turning to `COc1ccc(C2N=C(N)N=C(N)N2c2ccccc2)cc1OC` (configuration not stated), the inhibition was 1.53% (inactive).

Take `O=C(c1cccc2ccccc12)N1CCN(c2ccccc2F)CC1`: the inhibition is -1.32% (inactive).

As for `Cc1ccccc1-c1nc(CS(=O)(=O)CC(=O)N2CCc3ccccc3C2)c(C)o1`, the inhibition is 11.3% (inactive).

For `CCN1C(=O)/C(=C2\SC(N3CCCCC3)=NC2=O)c2ccccc21`, the inhibition was -7.47% (inactive).

With `CCOC(=O)NC(C(F)(F)F)(C(F)(F)F)P(=O)(c1ccccc1)c1ccccc1`, the inhibition is 22.6% (active).

For `Cc1cc(NC(=O)CCC(=O)N(c2ccccc2)C(C(=O)NC2CCCC2)c2ccncc2)no1` (configuration not stated), the inhibition was 10% (inactive).

Regarding `CC1COC2C(O1)N(S(C)(=O)=O)CCN2S(C)(=O)=O` (configuration not stated), the inhibition was 1.71% (inactive).

Take `C=CCn1c(SCc2nnc(-c3ccccc3)o2)nnc1C(O)c1ccccc1` (configuration not stated): the inhibition was -17.4% (inactive).

Take `COc1ccc(C)cc1NC(=O)CSc1nc(SC)ns1`: the inhibition was 6.14% (inactive).

On to `CCOC(=O)C(CC)Sc1ncnc2c1nnn2-c1ccc(F)cc1` (configuration not stated), for which the inhibition was 14% (inactive).

In the case of `CC(C)(C)n1c(=O)[nH]c2c(c1=O)CCC2`, the inhibition was 5.49% (inactive).

Regarding `CCN(CC)CCCNC(=O)c1cc(-c2cccc(Cl)c2)on1`, the inhibition was 5.02% (inactive).

As for `Cc1nc2nc3c(cn2n1)C(=O)CC(c1ccccc1)C3` (configuration not stated), the inhibition is 1.31% (inactive).

With `Cc1cc(C(=O)N2CCN(c3ccccn3)CC2)c(C)o1`, the inhibition is 8.12% (inactive).

Take `O=c1c(-c2ccccc2)coc2c(CN3CCOCC3)c(O)ccc12`: the inhibition is -0.725% (inactive).

As to `COc1cccc(Nc2ncccc2C(=O)O)c1`, the inhibition was 5.89% (inactive).

As to `CCC(C)Sc1nnc(-c2c[nH]c3ccccc23)n1CCOC` (configuration not stated), the inhibition was 4.33% (inactive).

Take `Cc1cccc2c1N(CC(=O)OC(C)C)C(=O)C2=O`: the inhibition is 1.41% (inactive).

With `Cn1c(NC(=O)c2ccco2)c(-c2ccccc2Cl)c(=O)c2ccccc21`, the inhibition is 7.49% (inactive).

On to `Cc1cc(C)c(C#N)c(SCc2[nH]nc3c2C(c2ccccc2)C(C#N)=C(N)O3)n1` (configuration not stated), for which the inhibition was 1.67% (inactive).

As to `O=C(O)CN(Cc1ccco1)S(=O)(=O)c1ccccc1`, the inhibition was 2.68% (inactive).

For `COc1ccccc1-c1cc(C(=O)N2CCCCC2)no1`, the inhibition was 3.06% (inactive).

Consider `N#CCCn1ncc2ccccc21`, for which the inhibition is -0.96% (inactive).

Turning to `COc1ccc(NC(=O)c2c(SC)nsc2SC)cc1`, the inhibition is 4.24% (inactive).

As for `CC(C)(C)c1csc(NC2=NS(=O)(=O)c3ccccc32)n1`, the inhibition was 0.915% (inactive).

Take `CCOC(=O)C1CCN(C(=O)Cc2c(C(=O)O)[nH]c3ccccc23)CC1`: the inhibition is 6.1% (inactive).

For the molecule `COc1ccc(Cc2nnc(NS(=O)(=O)Cc3ccccc3)s2)cc1`, the inhibition was 10.4% (inactive).

In the case of `O=C(Cn1nc(Cc2cccnc2)c2ccccc2c1=O)NCC1CCCO1` (configuration not stated), the inhibition was 1.16% (inactive).

For `CCOC(=O)CSc1nnc(CNC(=O)Cc2ccccc2)n1-c1ccccc1OC`, the inhibition is 13.1% (inactive).

Consider `CCC(=O)Nc1ccc(C(=O)CSc2nnc(CNc3ccc(Cl)cc3)o2)cc1OC`, for which the inhibition is 1.04% (inactive).

For the molecule `CN1CCN(C(=O)c2ccc(NS(=O)(=O)c3ccccc3)cc2)CC1`, the inhibition was 1.27% (inactive).

As for `CCOC(=O)C1=C(C)NC(C)=C(C(=O)OCC)C1C1=COCCO1`, the inhibition is -9.31% (inactive).

Consider `CN(C)S(=O)(=O)c1ccc(Oc2ccc(S(=O)(=O)N(C)C)cc2)cc1`, for which the inhibition was 7.21% (inactive).

As for `COc1ccc(Cc2nnnn2CC(=O)O)cc1`, the inhibition is 3.18% (inactive).

For `CCCc1[nH]nc2c1C(c1ccc(Br)s1)C(C#N)=C(N)O2` (configuration not stated), the inhibition is 7.01% (inactive).

`CN1CCN(c2cc(=O)n(-c3ccc(Cl)cc3)c(=O)[nH]2)CC1`: the inhibition was -10.3% (inactive).

In the case of `CCOC(=O)C1CCN(C(=O)COc2cc(C)c(Br)c(C)c2)CC1`, the inhibition was -1.91% (inactive).

Consider `COc1ccc(CSc2nc(N3CCOCC3)c3c(c2C#N)CC(C)(C)OC3)cc1`, for which the inhibition was -0.245% (inactive).

Regarding `C=C(C)COc1ccc(-c2n[nH]c(C)c2-c2ccccc2)c(O)c1`, the inhibition is 6.11% (inactive).

As to `CN(Cc1ccccc1)Cc1ccccc1F`, the inhibition was 11% (inactive).

For the molecule `CC(=O)NC(C)(C)C1CC=C(C)/C(=N\O)C1` (configuration not stated), the inhibition is 6.99% (inactive).

On to `Cc1sc2c(c1C)c(=O)n(-c1ccccc1)c1nncn21`, for which the inhibition was 0.14% (inactive).

In the case of `Cc1nonc1OCCn1nnnc1N`, the inhibition is -1.41% (inactive).

`Fc1ccccc1OCCSc1nc2ccccc2o1`: the inhibition was 5.06% (inactive).

Turning to `CCCCN(C)C(=O)C1CCN(Cc2ccccn2)CC1`, the inhibition is -2.55% (inactive).

For `Cc1ccc2nc(-c3ccc(SCC(=O)Nc4cc(C)on4)nc3)[nH]c2c1`, the inhibition is -9.14% (inactive).

As for `CC(C)c1nnc(NC(=O)C2CCCN2S(=O)(=O)c2ccc(Cl)cc2)s1` (configuration not stated), the inhibition is 9.37% (inactive).

Turning to `Cc1ccc2nc(NCCCNC(=O)c3cnccn3)c(C#N)cc2c1`, the inhibition is -0.515% (inactive).

Take `CCOC(=O)c1c(-n2cnnn2)sc(C)c1C`: the inhibition is 13.6% (inactive).

As for `COc1ccc2c(CC(=O)Nc3nnc(C4CC4)s3)coc2c1`, the inhibition was 4.86% (inactive).

Take `COc1ccc(-c2nnc(SC(C)C#N)o2)cc1` (configuration not stated): the inhibition is -13.7% (inactive).

In general, inhibition refers to the change of the read-out against control, counted positive when it falls.

The values are drawn from PubChem BioAssay AID680 (PCMD, 2007).
